The text below walks through data of ChEMBL document CHEMBL3988442, “University of Dundee, Small-Polar-MMV Screening Library” (2021).

Molecules are shown by their SMILES. For some assays here: Measured potencies and affinities stand elsewhere.

What all share (set-up): scale not given: direction of the effect not stated beside the values
Assay [1] deals with Protein translocase subunit SecA (Escherichia coli (strain K12)) (UniProt P10408). The experiment in a line: Assay to Identify E. coli SecA ATPase Inhibitors. Type of assay: functional. Particulars: 30 µM.
Chain of Protein translocase subunit SecA (Escherichia coli (strain K12)) (P10408 whole entry): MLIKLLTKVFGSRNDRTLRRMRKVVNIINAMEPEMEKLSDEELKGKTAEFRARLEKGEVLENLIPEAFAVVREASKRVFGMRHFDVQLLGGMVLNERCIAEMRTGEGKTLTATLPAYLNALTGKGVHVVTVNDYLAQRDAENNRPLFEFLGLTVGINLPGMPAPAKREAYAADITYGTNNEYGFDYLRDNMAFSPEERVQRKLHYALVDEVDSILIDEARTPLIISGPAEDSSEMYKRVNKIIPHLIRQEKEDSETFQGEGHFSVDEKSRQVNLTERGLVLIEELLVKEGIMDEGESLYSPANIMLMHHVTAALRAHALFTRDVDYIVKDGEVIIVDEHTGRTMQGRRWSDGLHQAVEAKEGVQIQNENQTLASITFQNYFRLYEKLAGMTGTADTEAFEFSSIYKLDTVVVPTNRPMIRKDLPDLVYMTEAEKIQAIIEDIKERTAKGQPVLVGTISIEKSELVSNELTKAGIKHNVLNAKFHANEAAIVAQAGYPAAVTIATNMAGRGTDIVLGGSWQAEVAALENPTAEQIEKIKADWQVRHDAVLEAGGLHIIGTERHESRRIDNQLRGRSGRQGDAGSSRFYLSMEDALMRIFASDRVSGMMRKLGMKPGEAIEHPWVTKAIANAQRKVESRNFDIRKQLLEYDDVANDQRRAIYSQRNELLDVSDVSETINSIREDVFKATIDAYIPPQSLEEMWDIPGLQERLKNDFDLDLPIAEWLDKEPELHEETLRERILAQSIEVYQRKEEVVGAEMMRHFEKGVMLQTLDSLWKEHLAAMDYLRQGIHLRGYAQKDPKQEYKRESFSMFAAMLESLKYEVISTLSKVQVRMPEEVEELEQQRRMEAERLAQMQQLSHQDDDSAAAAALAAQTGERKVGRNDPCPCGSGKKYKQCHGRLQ
The target in assay [2] is T1, Ubiquitin-activating enzyme e1, putative (Leishmania donovani (strain BPK282A1)) (UniProt E9BSI1).
T1 sequence (whole entry): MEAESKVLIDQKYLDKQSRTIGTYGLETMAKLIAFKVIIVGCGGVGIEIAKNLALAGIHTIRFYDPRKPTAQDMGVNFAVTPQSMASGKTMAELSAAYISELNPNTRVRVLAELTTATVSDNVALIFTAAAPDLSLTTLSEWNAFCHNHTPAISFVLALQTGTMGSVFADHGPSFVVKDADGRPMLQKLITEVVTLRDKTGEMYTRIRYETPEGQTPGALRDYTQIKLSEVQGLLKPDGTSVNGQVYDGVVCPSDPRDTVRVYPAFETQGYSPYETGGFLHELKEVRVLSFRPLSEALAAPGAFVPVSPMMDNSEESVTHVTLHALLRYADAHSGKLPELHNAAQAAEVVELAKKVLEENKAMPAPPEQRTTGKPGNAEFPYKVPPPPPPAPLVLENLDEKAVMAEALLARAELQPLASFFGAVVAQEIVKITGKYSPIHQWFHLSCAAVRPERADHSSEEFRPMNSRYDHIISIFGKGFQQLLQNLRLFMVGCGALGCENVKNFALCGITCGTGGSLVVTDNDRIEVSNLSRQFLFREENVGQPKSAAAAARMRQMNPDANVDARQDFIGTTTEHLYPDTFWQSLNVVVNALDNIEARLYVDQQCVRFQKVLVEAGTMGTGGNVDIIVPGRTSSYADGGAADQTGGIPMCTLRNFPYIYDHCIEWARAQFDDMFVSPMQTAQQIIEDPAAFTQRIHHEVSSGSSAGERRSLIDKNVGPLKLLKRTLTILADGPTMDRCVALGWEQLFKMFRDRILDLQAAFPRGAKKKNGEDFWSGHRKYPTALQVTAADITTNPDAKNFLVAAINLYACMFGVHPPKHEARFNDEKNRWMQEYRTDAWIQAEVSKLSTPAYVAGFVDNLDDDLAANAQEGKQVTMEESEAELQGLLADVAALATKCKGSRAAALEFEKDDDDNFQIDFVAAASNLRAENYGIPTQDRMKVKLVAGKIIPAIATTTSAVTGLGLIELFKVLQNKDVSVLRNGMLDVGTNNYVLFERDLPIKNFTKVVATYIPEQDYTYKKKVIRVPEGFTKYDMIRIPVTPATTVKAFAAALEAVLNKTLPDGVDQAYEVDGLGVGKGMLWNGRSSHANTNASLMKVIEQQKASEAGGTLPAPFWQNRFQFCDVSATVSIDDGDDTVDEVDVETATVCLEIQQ
Nature of the assay: Leishmania donovani Ubiquitin Activating Enzyme (LdE1). The format is functional. To be noted: 30 µM.

In assay [3] the target is AMP-activated protein kinase, AMPK (Homo sapiens) (UniProt P54646+O43741+P54619+Q9UGJ0+Q9Y478+Q13131+Q9UGI9). The experiment in a line: AMP-dependent Kinase enzyme assay. An in vitro enzyme assay that detects ADP turnover that is directly proportional to AMPK activity. This uses naive AMPK that is activated during the assay with MK-8722. Particulars: 30 µM. The format is functional.

The target of assay [4] is Sialic acid-binding Ig-like lectin 9 (Homo sapiens) (UniProt Q9Y336). The experiment in a line: Hs-Siglec9 ALPHAscreen SOP 20170721. To be noted: 10 µM. For orientation: Alpha assays give light when donor and acceptor beads are brought close together.
Chain of Sialic acid-binding Ig-like lectin 9 (Homo sapiens) (Q9Y336 whole entry): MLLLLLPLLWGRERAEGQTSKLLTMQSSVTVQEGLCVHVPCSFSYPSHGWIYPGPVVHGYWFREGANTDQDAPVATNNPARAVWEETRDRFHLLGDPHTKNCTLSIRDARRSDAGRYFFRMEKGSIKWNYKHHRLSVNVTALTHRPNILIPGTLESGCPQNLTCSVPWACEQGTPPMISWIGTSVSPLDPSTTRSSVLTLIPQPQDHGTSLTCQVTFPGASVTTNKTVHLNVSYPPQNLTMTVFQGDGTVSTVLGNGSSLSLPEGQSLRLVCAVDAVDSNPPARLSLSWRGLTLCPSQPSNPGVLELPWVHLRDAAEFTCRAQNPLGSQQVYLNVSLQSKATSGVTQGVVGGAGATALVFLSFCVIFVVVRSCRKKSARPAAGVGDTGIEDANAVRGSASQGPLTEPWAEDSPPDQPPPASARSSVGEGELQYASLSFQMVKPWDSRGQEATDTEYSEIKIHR
The subject of assay [5] is Trypanosoma cruzi. Nature of the assay: Trypanosoma cruzi phosphomannomutase and mannose-1-phosphate guanylyltransferase assay. Type of assay: functional. To be noted: 10 µM.
Assay [6] concerns the target T2, Arginase-2, mitochondrial (Homo sapiens) (UniProt P78540).
T2 sequence (whole entry): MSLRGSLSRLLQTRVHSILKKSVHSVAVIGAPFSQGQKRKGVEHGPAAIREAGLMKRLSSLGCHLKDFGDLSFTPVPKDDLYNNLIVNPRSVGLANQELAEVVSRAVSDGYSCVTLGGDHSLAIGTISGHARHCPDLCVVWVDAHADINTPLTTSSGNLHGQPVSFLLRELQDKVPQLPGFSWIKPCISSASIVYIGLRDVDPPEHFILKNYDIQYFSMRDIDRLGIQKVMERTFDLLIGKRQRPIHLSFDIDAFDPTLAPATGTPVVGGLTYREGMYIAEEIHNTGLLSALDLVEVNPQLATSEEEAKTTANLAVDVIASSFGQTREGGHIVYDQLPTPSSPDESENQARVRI
The experiment in a line: in vitro enzyme assay to detect the production of urea directly proportional to the activity of Arginase II. Further: in the data most compounds retested in dose-response had high values. The format is functional. Particulars: 33.3 µM.

Assay [7] deals with T3, Proteasome subunit beta (Trypanosoma cruzi) (UniProt O96673).
T3 sequence (whole entry): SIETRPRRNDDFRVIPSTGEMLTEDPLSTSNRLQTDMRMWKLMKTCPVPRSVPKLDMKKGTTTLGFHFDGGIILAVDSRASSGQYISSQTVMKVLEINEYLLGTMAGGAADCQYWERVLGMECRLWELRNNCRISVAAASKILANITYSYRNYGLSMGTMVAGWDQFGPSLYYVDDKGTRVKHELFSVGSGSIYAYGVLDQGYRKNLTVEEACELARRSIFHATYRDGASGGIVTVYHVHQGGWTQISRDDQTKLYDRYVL
Nature of the assay: Trypanosoma cruzi proteasome chymotrypsin-like activity (TcProtChymo) assay. Further: in the data most compounds retested in dose-response had high values. The format is functional. Particulars: 9.37 µM.

The species entered for assay [8] is Homo sapiens. Nature of the assay: To identify inhibition of the IFN signalling (Jak-Stat) pathway via expression of an eGFP reporter gene under the control of an IFN-stimulated response element (ISRE) containing MxA promoter. Type of assay: functional. Particulars: 30 µM. A general note: In a reporter assay the amount or activity of a reporter protein is the signal.

The target in assay [9] is T4, Tyrosyl-tRNA synthetase, putative (Trypanosoma cruzi (strain CL Brener)) (UniProt Q4DSP6).
T4 sequence (whole entry): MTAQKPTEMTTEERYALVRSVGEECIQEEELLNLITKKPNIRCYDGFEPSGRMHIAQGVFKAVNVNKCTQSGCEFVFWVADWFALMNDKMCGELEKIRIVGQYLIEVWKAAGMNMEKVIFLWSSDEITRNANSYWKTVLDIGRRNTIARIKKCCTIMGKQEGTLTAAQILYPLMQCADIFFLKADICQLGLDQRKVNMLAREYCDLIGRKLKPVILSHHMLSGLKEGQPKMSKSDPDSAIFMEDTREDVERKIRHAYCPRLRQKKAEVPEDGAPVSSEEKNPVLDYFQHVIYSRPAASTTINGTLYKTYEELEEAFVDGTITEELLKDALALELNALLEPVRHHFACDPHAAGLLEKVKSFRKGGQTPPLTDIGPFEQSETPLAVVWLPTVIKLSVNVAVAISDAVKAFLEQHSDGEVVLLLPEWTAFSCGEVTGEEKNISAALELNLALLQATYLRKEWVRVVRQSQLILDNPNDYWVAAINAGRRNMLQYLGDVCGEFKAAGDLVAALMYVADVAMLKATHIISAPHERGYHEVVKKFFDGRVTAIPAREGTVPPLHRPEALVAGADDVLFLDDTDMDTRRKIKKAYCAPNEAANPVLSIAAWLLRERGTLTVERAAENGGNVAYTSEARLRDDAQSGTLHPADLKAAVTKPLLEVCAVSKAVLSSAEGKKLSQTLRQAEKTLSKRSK
The experiment in a line: Trypanosoma cruzi tyrosyl tRNA synthetase (TcYRS) _High Tyrosine SOP. Further: in the data most compounds retested in dose-response had high values. The format is functional. To be noted: 30 µM.

Assay [10] has as its target T4, Tyrosyl-tRNA synthetase, putative (Trypanosoma cruzi (strain CL Brener)). The experiment in a line: Trypanosoma cruzi tyrosyl tRNA synthetase (TcYRS) SOP. To be noted: 30 µM. The format is functional.
Assay [11] deals with Chromo domain-containing protein 1 (Saccharomyces cerevisiae (strain ATCC 204508 / S288c) (Baker's yeast)) (UniProt P32657). Nature of the assay: ScCHD-1 Enzyme Inhibition Assay. Further: in the data most compounds retested in dose-response had high values. Type of assay: functional. To be noted: 30 µM.
Chain of Chromo domain-containing protein 1 (Saccharomyces cerevisiae (strain ATCC 204508 / S288c) (Baker's yeast)) (P32657 whole entry, the tested form may be a part): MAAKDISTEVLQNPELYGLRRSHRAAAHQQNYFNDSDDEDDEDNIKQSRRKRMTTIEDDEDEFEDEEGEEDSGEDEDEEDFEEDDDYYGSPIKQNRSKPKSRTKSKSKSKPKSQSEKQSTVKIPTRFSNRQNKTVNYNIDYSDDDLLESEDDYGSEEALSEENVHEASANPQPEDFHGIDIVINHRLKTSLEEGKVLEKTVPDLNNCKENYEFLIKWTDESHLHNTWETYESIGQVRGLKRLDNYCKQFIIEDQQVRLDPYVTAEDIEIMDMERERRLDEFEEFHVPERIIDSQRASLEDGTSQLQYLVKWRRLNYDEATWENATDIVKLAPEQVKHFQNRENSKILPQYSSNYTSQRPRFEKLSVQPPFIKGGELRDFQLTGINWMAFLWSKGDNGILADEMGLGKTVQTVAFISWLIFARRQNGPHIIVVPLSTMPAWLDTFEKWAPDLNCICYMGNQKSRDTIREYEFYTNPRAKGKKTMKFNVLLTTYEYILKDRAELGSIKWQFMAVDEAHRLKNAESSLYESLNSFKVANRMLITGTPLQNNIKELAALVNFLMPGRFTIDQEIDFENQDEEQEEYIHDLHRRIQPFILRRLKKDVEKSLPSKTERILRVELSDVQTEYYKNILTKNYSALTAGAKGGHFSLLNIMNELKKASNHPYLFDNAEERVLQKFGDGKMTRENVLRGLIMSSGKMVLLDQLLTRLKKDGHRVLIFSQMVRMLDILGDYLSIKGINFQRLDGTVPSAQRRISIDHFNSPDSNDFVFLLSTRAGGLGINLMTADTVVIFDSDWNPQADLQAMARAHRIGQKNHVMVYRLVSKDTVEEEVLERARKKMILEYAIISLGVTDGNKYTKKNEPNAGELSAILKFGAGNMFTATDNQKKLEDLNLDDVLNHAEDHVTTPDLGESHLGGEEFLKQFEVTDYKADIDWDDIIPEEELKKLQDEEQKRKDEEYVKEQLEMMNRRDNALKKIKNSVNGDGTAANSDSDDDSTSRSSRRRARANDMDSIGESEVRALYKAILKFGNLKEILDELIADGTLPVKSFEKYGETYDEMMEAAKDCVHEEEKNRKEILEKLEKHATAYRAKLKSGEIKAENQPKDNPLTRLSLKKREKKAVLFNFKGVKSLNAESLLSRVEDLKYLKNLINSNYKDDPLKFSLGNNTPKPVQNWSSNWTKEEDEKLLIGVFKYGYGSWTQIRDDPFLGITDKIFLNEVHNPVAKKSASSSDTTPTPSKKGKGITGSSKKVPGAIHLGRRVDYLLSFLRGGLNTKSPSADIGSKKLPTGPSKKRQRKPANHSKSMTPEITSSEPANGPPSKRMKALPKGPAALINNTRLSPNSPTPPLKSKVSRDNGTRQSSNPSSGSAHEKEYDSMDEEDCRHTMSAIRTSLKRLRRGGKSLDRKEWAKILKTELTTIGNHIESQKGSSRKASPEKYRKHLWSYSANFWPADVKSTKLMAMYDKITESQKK

For the compound `Cc1cc(C)n(CC2CN(Cc3cccc(C(N)=O)c3)CCO2)n1` (stereo not given), the Percent Effect in [1] is -2.43%; in assay [2] it was 16.2%; in assay [3], 8.27%; in assay [4] it was -0.119%; in [5], 4.69%; in assay [6] it was 8.75%. In addition, the Percent Effect in assay [7] turned out to be 20.7%; in assay [8], 18.8%; in [9], 7.92%; in assay [10], 20.7%; in assay [11], 97.6%.
For `Cc1nsc(C(=O)N2CCc3ccccc3C2)n1`, the Percent Effect in assay [1] is -7.16%; in assay [2] it was 13%; in [3], -4.33%; in assay [4], -9.01%; in assay [5], 4.44%; in assay [6], -1.94%. Besides, the Percent Effect in assay [7] is 5.22%; in assay [8], 3.35%; in [9], 3.17%; in assay [10], 8.97%; in assay [11], -9.64%.
Take `Cc1cc(C)n(CC(=O)N(C)Cc2csc(-c3cccs3)n2)c(=O)n1`: the Percent Effect in assay [1] was 0.251%; in assay [2] it was 0%; in assay [3], -4.15%; in [4], 2.64%; in assay [5] it was 1.66%; in [6] it was 7.29%. In addition, the Percent Effect in assay [7] is 19.5%; in assay [8] it was 17.8%; in [9] it was 6.01%; in [10], 18.5%; in assay [11] it was -6.32%.
Consider `Cc1cccc(CN2CCN(Cc3ccccc3)CC(O)C2)n1` (stereo not given), for which the Percent Effect is -1.78% in assay [1]; 0% in assay [2]; -4.59% in assay [3]; 2.56% in assay [4]; -0.193% in assay [5]; -1.43% in assay [6]. The Percent Effect in assay [7] is 9.14%; in assay [8], 4.22%; in [9], 8.99%; in assay [10] it was 19.5%; in assay [11], -3.04%.
With `c1csc(CN2C[C@@H]3OCCN(CC4CCCO4)[C@@H]3C2)c1` (stereo not given in full), the Percent Effect was -3.09% in assay [1]; 5.48% in assay [2]; -0.633% in assay [3]; 5.1% in [4]; -1.39% in assay [5]; -1.2% in assay [6]. In addition, the Percent Effect in assay [7] was determined as 10.2%; in assay [8] it was 4.94%; in assay [9], 5.21%; in assay [10] it was 16.1%; in [11], 1.15%.
As for `Cc1cccc(C(=O)NC(CN2CCCC2=O)c2ccccc2)n1` (stereo not given), the Percent Effect in assay [1] is -2.94%; in [2], 13.2%; in assay [3], -3.02%; in assay [4] it was 7.02%; in [5], 5.83%; in [6] it was 6.13%. Further, the Percent Effect was 8.35% in [7]; -4.47% in [8]; 5.39% in [9]; 21.9% in [10]; -10.3% in assay [11].
Consider `Cn1nc(C(=O)N2CCCCC2c2nc3cc(F)ccc3[nH]2)ccc1=O` (stereo not given), for which the Percent Effect in assay [1] is -6.48%; in assay [2] it was 15.3%; in assay [3], -16.2%; in assay [4], 39.4%; in assay [5] it was 10.6%; in assay [6] it was 3.97%. Moreover, the Percent Effect was 9.82% in [7]; -6.87% in assay [8]; 2.1% in [9]; 17.9% in assay [10]; -10.9% in [11].
As to `CCOC(C)c1nc(CN2CCN(c3nccc(C)n3)CC2)cs1` (stereo not given), the Percent Effect is -1.18% in [1]; 0% in assay [2]; -0.85% in assay [3]; -1.42% in assay [4]; 0.386% in assay [5]; -0.476% in assay [6]. The Percent Effect was 10.2% in assay [7]; -0.937% in assay [8]; -3.7% in [9]; 2.44% in [10]; -2.47% in assay [11].
Consider `N#Cc1ccnc(N2CCN(C(=O)Cc3ccc4c(c3)CCO4)CC2)c1`, for which the Percent Effect was -5.74% in [1]; 21.1% in assay [2]; -3.75% in assay [3]; 4.19% in assay [4]; 5.83% in [5]; 0% in [6]. Besides, the Percent Effect is 13.4% in assay [7]; 1.61% in assay [8]; 2.45% in assay [9]; 19.5% in assay [10]; -11.9% in [11].
As for `CC1CCN(c2ncc3c(n2)CN(c2ccc4c(c2)OCO4)C3=O)CC1`, the Percent Effect in assay [1] was -4.8%; in assay [2] it was 7.79%; in [3] it was -3.15%; in [4], 7.77%; in assay [5] it was 0.492%; in [6], -9.65%. The Percent Effect was 14.1% in assay [7]; -2.83% in assay [8]; 5.38% in assay [9]; 11.1% in [10]; 1.03% in [11].
